Structures are written as SMILES. Values joined by “and” are separate entries in the source; they are usually repeats but may differ in a detail not shown here. Equal values may be shown once. Inconclusive results are not listed. Entries that show only a call come without a potency. Active and inactive are the calls of the source. The call rests on the fitted dose curve; in most records, active means well fitted cell-killing curve with a large enough effect; inconclusive means small, poorly fitted or top-dose-only effect; inactive means flat fitted curve, though single readings scatter.
Potency means the concentration at half of the fitted maximal effect.

A short description of this assay: qHTS of pediatric cancer cell lines to identify multiple opportunities for drug repurposing: Primary screen for Rh18 cells (AID 1347102). Further: nearly all actives have a fitted effect of over 65% in size. To be noted: Rh18 rhabdomyosarcoma viability, CellTiter-Glo luminescence, 48 h; series mostly up to 46 µM. The method in brief: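 Cells (500-1,000/well) rested 5 h, then received compounds for 48 h; metabolically active cells were measured by CellTiter-Glo luminescence. Final concentrations spanned up to 46 µM (MIPE, 11-point) or 0.59 nM-46 µM (NPC, 8-point) in primary screens, 11-point in follow-ups.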
Regarding `CCN(CC)CC#CCOC(=O)C(O)(c1ccccc1)C1CCCCC1` (stereo unspecified), the Potency result was “inactive”. For `CC1CC2C3CCC4=CC(=O)C=C[C@]4(C)[C@@]3(F)[C@@H](O)C[C@]2(C)[C@@]1(O)C(=O)CO` (stereo partly specified) the value was “inactive”. For `C1CCC(C(CC2CCCCN2)C2CCCCC2)CC1` (stereo unspecified) the value was 16.8 µM (active) and 26.4 µM (active). For `CCC(C)(C)c1ccc(CC(C)CN2C[C@@H](C)O[C@@H](C)C2)cc1` (stereo partly specified) the value was “inactive”; for `Clc1ccccc1CN1CCc2sccc2C1`, “inactive”; for `Cc1onc(-c2ccccc2Cl)c1C(=O)N[C@@H]1C(=O)N2[C@@H]1SC(C)(C)[C@@H]2C(=O)O`, “inactive”. With `CC(C)OC(=O)OCOP(=O)(CO[C@H](C)Cn1cnc2c(N)ncnc21)OCOC(=O)OC(C)C`, the Potency result is “inactive”. `N[C@@H](Cc1ccc(O)c(O)c1)C(=O)O`: the Potency result is “inactive”.

As to `CCCCS(=N)(=O)CCC(N)C(=O)O` (stereo unspecified), the Potency result is “inactive”. Under `CNS(=O)(=O)Cc1ccc2[nH]cc(CCN(C)C)c2c1` stands “inactive”.

`CC(=O)[C@H]1CC[C@H]2[C@@H]3CC=C4C[C@@H](O)CC[C@]4(C)[C@H]3CC[C@]12C`: the Potency result was “inactive”. For `CC(C)(C)NC(=O)[C@H]1CC[C@H]2[C@@H]3CC[C@H]4NC(=O)C=C[C@]4(C)[C@H]3CC[C@]12C` the value was “inactive”. On to `CN(C)CCc1c[nH]c2ccc(C[C@H]3COC(=O)N3)cc12`, for which the Potency entry was “inactive”.

As to `O=P(O)(O)C(O)(Cc1cccnc1)P(=O)(O)O`, the Potency result is “inactive”. Take `Cc1ccnc2c1NC(=O)c1cccnc1N2C1CC1`: the Potency entry was “inactive”. Under `NC1(c2ccc(-c3nc4ccn5c(=O)[nH]nc5c4cc3-c3ccccc3)cc2)CCC1` stands 16.8 µM (active).

Values taken from PubChem BioAssay (NCATS).
